Screening data as filed in PubChem.
DT40 TDP1 CPT = growth inhibition of DT40 Tdp1-/-;hTDP1 cells with camptothecin (screen for TDP1 inhibitors); chicken DT40 Tdp1-/-;hTDP1 cells + 20 nM CPT, ATP luminescence, 48 h; Potency, µM (series often up to 46.2 µM), for inactives: at the top dose activity change, negative = growth inhibition, most hits filed as inhibitors; 420,000 tested, 12% active; AID 686979; also: potency is read from the fitted curve at half-maximal effect; nearly all actives have a fitted effect of over 55% in size
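Chicken DT40 Tdp1-/- cells stably complemented with human TDP1 were seeded at 400 cells/well in medium containing 20 nM camptothecin, exposed to pin-transferred compounds, and grown at 37 °C for at least 48 hr. Viability was read as ATP luminescence.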
IL-1B inflam inh = inhibitors of inflammasome signaling (IL-1 beta secretion) | THP-1 LPS/ATP IL-1B secretion, AlphaLISA, 16 h; stronger effect = lower value | activity change, % at 57.5 µM | 360,000 tested, 4.7% active | AID 743279; in the data active = activity change below about -50%; inconclusive = mostly about -30% to -49%
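THP-1 cells pretreated 1 hr with compounds (up to 57.5 uM final), then stimulated with LPS (250 ng/mL final) plus ATP (1.25 mM final); secreted IL-1B measured by AlphaLISA after 16 hr, decreased signal indicating inhibition.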
Giardia killer = Giardia lamblia killing; activity change, % at 7.66 µM, hits read low; 340,000 tested, 0.15% active; AID 540267; Giardia lamblia trophozoite viability; in the data active = activity change below about -80%; inconclusive = between about -30% and that limit;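 also: parasites exposed to compound for two days anaerobically before the ATP read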
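Each well holds 100 Giardia trophozoites and compound. After two days (48 hrs) at 37 deg C in anaerobic conditions, ATP is quantified by luminescence.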
DT40 TDP1 no CPT = qHTS for Inhibitors of human tyrosyl-DNA phosphodiesterase 1 (TDP1): qHTS in cells in absence of CPT; DT40 Tdp1-/- hTDP1 cells, no CPT, ATP luminescence, 48 h; Potency, µM (top dose mostly 46.2 µM), without a hit: at the highest dose activity change, negative = growth inhibition, hits mostly inhibitors; 420,000 tested, 15% active; also: potency is read from the fitted curve at half-maximal effect; nearly all actives have a fitted effect of over 55% in size
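Growth kinetics read by CellTiter-Glo luminescence after ≥48 hr at 37 °C. Cells: DT40 Tdp1-/- stably carrying human TDP1, 400 per well, compound exposure in the absence of CPT (DMSO vehicle).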
TDP1 inh = TDP1 (human) enzyme inhibition | recombinant TDP1, AlphaScreen DNA substrate cleavage | Potency, µM (series often up to 130 µM), for the others: at the top dose activity change, negative = inhibition, hits mostly inhibitors | 350,000 tested, 0.28% active | Q9NUW8; also: potency is read from the fitted curve at half-maximal effect; nearly all actives have a fitted effect of over 40% in size
Target sequence (Q9NUW8 whole entry, looked up): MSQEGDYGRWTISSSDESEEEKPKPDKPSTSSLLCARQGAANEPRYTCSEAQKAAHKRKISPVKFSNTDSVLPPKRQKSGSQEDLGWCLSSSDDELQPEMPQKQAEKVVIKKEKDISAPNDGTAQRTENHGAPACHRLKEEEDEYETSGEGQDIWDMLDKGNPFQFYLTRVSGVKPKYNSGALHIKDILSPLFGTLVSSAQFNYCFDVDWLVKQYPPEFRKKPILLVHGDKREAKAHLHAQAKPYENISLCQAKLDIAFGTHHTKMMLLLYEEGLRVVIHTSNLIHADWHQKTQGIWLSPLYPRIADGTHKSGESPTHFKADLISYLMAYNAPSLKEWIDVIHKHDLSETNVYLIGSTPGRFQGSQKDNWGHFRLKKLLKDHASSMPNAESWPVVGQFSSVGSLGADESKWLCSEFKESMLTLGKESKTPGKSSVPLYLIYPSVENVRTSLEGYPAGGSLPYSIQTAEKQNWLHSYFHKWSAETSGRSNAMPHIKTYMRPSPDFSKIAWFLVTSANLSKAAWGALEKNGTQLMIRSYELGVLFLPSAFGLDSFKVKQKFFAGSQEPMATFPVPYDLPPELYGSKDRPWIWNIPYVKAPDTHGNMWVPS
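Steps: enzyme plus compound, 15 min RT; add biotin/phosphotyrosine-FITC oligonucleotide (15 nM final), react 5 min; add donor/acceptor beads (10 ug/ml final), 10 min; read AlphaScreen. Tdp1 at 1 nM final.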
ELG1 repair inh = blocks ELG1-dependent DNA repair in HEK293T cells. Potency, µM (titrated, usually from 46.1 µM), for the others: at the highest dose activity change, negative = inhibition, hits mostly inhibitors. HEK293T ELG1-luciferase reporter, luminescence, 16 h; DNA damage induced by 5-fluorouridine. AID 504467. 330,000 tested, 2.3% active; also: potency is read from the fitted curve at half-maximal effect; nearly all actives have a fitted effect of over 55% in size
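Cells (2,000 per well) received 5-fluorouridine plus test compound or DMSO and were incubated 16 hr at 37 °C, 5% CO2. Luciferase activity was read by luminescence 30 min after ONE-Glo addition; signal suppression marked inhibition of damage-induced ELG1 function.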
* marks the source's active call; other numbers are inactive results; ? = inconclusive; / = no result given; [ ] = dose if it differs, or a comment. Hits are enriched below; roughly 19% of the tested compounds scored in any of these assays. Unless noted, calls follow the shape of the dose curve; as a rule, active = well fitted curve in the direction sought with a large enough effect; inconclusive = small, poorly fitted or top-dose-only effect, or another doubt; inactive = no such curve, though single readings can be large; an effect the other way counts as inactive or inconclusive. % is scaled to controls: 0 for no effect and ±100 for the full control effect.

SMILES	DT40 TDP1 CPT	IL-1B inflam inh	Giardia killer	DT40 TDP1 no CPT	TDP1 inh	ELG1 repair inh
CCc1ccc(Sc2cc(C(=O)NCc3ccccc3OC)c3ccccc3n2)cc1	20.6µM*	/	/	18.4µM*	7.8%	/
C/C(=N\Nc1ncc(Cl)cc1Cl)c1ccccn1	18.4µM*	0.0	-28.3	0.0259µM*	7.7%	?
O=C(COc1ccc2ccc(=O)oc2c1)NCCCN1CCCC1=O	-5.6%	5.0	9.4	23.1%	1.0%	6.5%
O=C(CN1CCN(c2ccc(F)cc2)CC1)Nc1ccccc1C(=O)NCCc1ccccc1	?	21.0	-8.2	16.4µM*	4.6%	?
O=C(NC1CC1)c1cccc(NC(=O)C2CCN(S(=O)(=O)c3ccccc3C(F)(F)F)CC2)c1	?	-8.4	/	25.9µM*	/	/
COc1ccc(Cl)cc1-c1cc(C(=O)NCc2cccc(C(F)(F)F)c2)[nH]n1	7.31µM*	-6.6	/	?	/	/
O=C1C=C(/C=C/c2ccccc2)C[C@@H](c2ccc3c(c2)OCO3)C1	?	-0.8	-5.8	-24.3%	3.8%	-1.0%
CSc1ncnc2c1ncn2CCCN1CCN(Cc2c(C)cc(C)cc2C)CC1	?	5.8	/	?	/	/
O=C(O)C(=Cc1ccc([N+](=O)[O-])cc1)c1cccc(Cl)c1	8.2µM*	26.1	/	?	/	/
CN(Cc1cnn(C)c1)C(=O)C1CCC(=O)N(Cc2cccc(C(F)(F)F)c2)C1 (configuration not stated)	3.1%	4.3	-11.3	-9.9%	2.6%	-6.0%
O=C(CSc1n[nH]c(-c2ccncc2)n1)Nc1ccccn1	-5.3%	39.1	7.7	?	2.0%	/
O=C(Cc1ccccc1)N1CCCC(c2nc(-c3cccs3)no2)C1 (configuration not stated)	-25.1%	7.0	4.1	-10.0%	-3.1%	-7.6%
N#Cc1c(-n2ncnc2-c2ccc(F)cc2)sc2c1CCCCC2	1.2%	/	/	-22.6%	4.8%[12.3 µM]	/
O=C(c1ccc([N+](=O)[O-])o1)N1CCN(c2nc3c(F)cc(F)cc3s2)CC1	?	-71.1*	?	?	4.4%	?
COc1ccc(N(CC(=O)Nc2cccnc2)S(=O)(=O)c2ccccc2)cc1Cl	-25.1%	-1.0	-12.3	?	/	-15.8%
CCOc1ccc(NS(=O)(=O)c2ccc(NC(=O)c3cccnc3)c(OC)c2)cc1	-10.4%	16.4	-5.3	-20.0%	2.7%	1.7%
COc1cc2oc(=O)ccc2cc1-c1c(OC)ccc2ccc(=O)oc12	?	3.5	-15.3	?	0.2%	-12.1%
C/C(=N\NC(=O)c1cccc(F)c1)c1ccc(Br)s1	5.62µM*	-1.7	-8.3	7.08µM*	2.5%	-19.8%
COc1ccc(NC(=O)[C@H](C)NS(=O)(=O)c2ccc(NC(C)=O)cc2)cc1Cl	12.3%	-10.7	/	4.2%	/	/
c1ccc(Cn2nnc3c(N4CCCCCC4)ncnc32)cc1	?	-12.0	-13.5	16.4µM*	-2.2%	?
C[C@H](NC(=O)[C@@H]1CCCN1C(=O)[C@@H]1CCCN1C(=O)c1cccs1)c1ccccc1	-8.0%	32.6	/	-13.7%	/	/
O=C(Nc1cccnc1)c1cc(-c2ccc(Br)cc2)nc2ccccc12	?	-77.2*	14.6	?	5.4%	?
Cc1cc(S(=O)(=O)Nc2ccc3c(c2)n(C)c(=O)n3C)ccc1F	20.6µM*	-18.3	4.7	29.1µM*	4.6%	15.7%
CC(OC(=O)c1ccccc1C(=O)N(C)C1CCCCC1)C(=O)NC1(C#N)CCCCC1 (configuration not stated)	?	-2.1	17.4	?	1.2%	11.7%
O=C(CSc1nncc(=O)[nH]1)NCc1ccccc1	20.6µM*	5.7	-2.4	?	-3.6%	10.6%
SMILES	DT40 TDP1 CPT	IL-1B inflam inh	Giardia killer	DT40 TDP1 no CPT	TDP1 inh	ELG1 repair inh
COc1cc2c(cc1OC)C(c1ccc(-c3ccc(Cl)c(Cl)c3)o1)=NCC2	4.11µM*	-59.3*	-4.0	1.84µM*	8.0%	14.6µM*
CCCN(CC(=O)Nc1cc(Cl)ccc1Cl)C(=O)/C=C/c1ccco1	-7.9%	-2.1	-14.5	?	-4.1%	-19.3%
COc1ccc(OC)c(NC(=O)C2(C)CCN2Cc2ccccc2Cl)c1 (configuration not stated)	?	-4.8	/	?	/	/
CCc1c(C(=O)NNC(=S)NCCc2ccccc2)csc1C	?	-0.7	14.8	?	-7.8%	-1.6%
CCCn1c(NC(=O)C2CCN(C(=O)c3ccc(F)cc3)CC2)nc2ccccc21	18.4µM*	0.0	-8.2	?	3.6%	?
O=C(Cn1c(=O)nc(-c2ccccc2)c2cc(Cl)ccc21)NCCCc1ccccc1	-3.2%	/	/	-26.0%	2.7%	/
CCOc1ncccc1C(=O)N1CCN(C(=O)c2ccccc2)CC1	8.5%	0.7	-4.4	11.6%	-1.6%	-8.5%
O=C(Nc1nnc(-c2cccs2)s1)C1CC1	17.8%	14.1	-22.3	-0.7%	-2.5%	?
Cc1cc(NC(=O)CCSc2ccccc2)ccc1Br	7.1%	-66.8*	-9.0	-6.7%	-6.9%	?
COc1cc(NC(=S)NC(=O)c2ccccc2C)ccc1NC(=O)c1cccs1	?	14.3	-0.3	?	7.4%	13µM*
CN(c1ccc(C(=O)N2CCN(Cc3ccccc3)CC2)cc1)S(=O)(=O)c1ccc(Cl)cc1	?	/	25.8	16.4µM*	7.4%	-16.7%
CCCc1ccc(C(=O)O/N=C(\N)c2ccccn2)cc1	?	-57.5*	7.3	-29.3%	3.1%	?
Cc1ccccc1-n1c(SCc2cccc(F)c2)nc2[nH]ncc2c1=O	?	-74.1*	5.6	?	5.6%	-9.6%
CCOc1ccc(NC(=O)CN2C(=O)COc3ccc(S(=O)(=O)NC4CCCC4)cc32)cc1	?	/	/	?	-3.7%	/
O=C(O)c1c[nH]c2ccc([N+](=O)[O-])cc2c1=O	7.3%	0.0	-10.3	-17.8%	/	/
CC1CCCCC1NC(=O)/C=C/c1nc2ccccc2s1 (configuration not stated)	?	-29.2	7.3	?	2.3%	-1.5%
